Source: PubChem BioAssay (NCATS)
Values without a mark were called inactive. Results filed as inconclusive are left out. Activity calls are given as the source filed them. Unless noted, calls follow the shape of the dose curve; as a rule, active = well fitted curve in either direction with a large enough effect (not every such curve was filed as active); inconclusive = small, poorly fitted or top-dose-only effect, or another doubt; inactive = flat fitted curve, though single readings scatter.

Experiments:
[1] = molecular target: Lysosomal acid glucosylceramidase (Homo sapiens) (UniProt P04062); assay: Glucocerebrosidase-p2 (AID 348; in the data active = potency below about 10 µM; also: potency is read from the fitted curve at half-maximal effect); settings: purified GBA, blue fluorogenic substrate, 40 min
Outline: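 Compounds titrated from 0.6 nM upwards against 0.2 nM enzyme in pH 5.9 citric acid/KH2PO4, taurocholate, tween-20; blue fluorogenic substrate 80 uM, 40 min room temperature, stopped and read Ex 365/Em 440 for AC50.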

[2] = AP1 Signaling Pathway (AID 357); settings: ME-180 AP-1-bla reporter, EGF-induced, beta-lactamase ratio, 5 h; at 7.69 µM (top of the series) unless noted;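 also: ME-180 reporter cells stimulated with EGF at its EC50 level; % is scaled to controls: 0 for no effect and ±100 for the full control effect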
Outline: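 A ratiometric CCF4 readout (405 nm excitation; 460 and 530 nm emission) quantified AP-1-driven beta-lactamase in ME-180 cells after 5 h with compound and EC50 EGF; AC50 values were derived for activators and inhibitors.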

[3] = NFAT Signaling Pathway (AID 444); settings: Jurkat NFAT-bla M1, carbachol, beta-lactamase ratio, 5 h; at 7.69 µM (top of the series) unless noted;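 also: carbachol stimulus at about its EC50 of 1 µM final; % is scaled to controls: 0 for no effect and ±100 for the full control effect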
Outline: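 Jurkat cells carrying an NFAT-driven β-lactamase reporter and co-transfected muscarinic M1 receptor were treated with compound plus carbachol (1 uM final, an EC50 level) for 5 h at 37 °C. CCF4 loading followed for 1 h at RT; 460/530 nm ratio gave %activity.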

[4] = Stat Signaling Pathway (AID 446); settings: ME-180 SIE beta-lactamase reporter, IL-6 stimulated, 5 h; at 7.69 µM (top of the series) unless noted;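 also: ME-180 cervical cancer cells given 40 pM IL-6 alongside compound; SIE-controlled beta-lactamase reporter measured as 460/530 nm FRET emission ratio; % is scaled to controls: 0 for no effect and ±100 for the full control effect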
Outline: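 ME-180 cells carrying a SIE-driven beta-lactamase reporter are stimulated with 40 pM IL-6 for 5 h at 37C in the presence of compound. The 460/530 nm FRET substrate ratio is read after 2.5 h at RT. Data are normalised to 300 pM IL-6 and to 125 nM JAK inhibitor controls.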

[5] = molecular target: Glucocorticoid receptor (Homo sapiens) (UniProt P04150); assay: GR-GFP Redistribution (AID 450;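 active = compounds whose dose series gives a full or clear partial fitted curve of increased nuclear translocation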; also: potency is read from the fitted curve at half-maximal effect); settings: U2OS GR-GFP nuclear translocation, laser cytometry, 2 h
[6] = molecular target: Glucocorticoid receptor (Homo sapiens) (UniProt P04150); assay: GR-EFC Redistribution (AID 451; calls by dose curve; also: potency is read from the fitted curve at half-maximal effect); settings: CHO-K1 GR-EFC translocation, beta-gal luminescence, 2 h
Outline: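 CHO-K1 cells stably expressing nuclear-localized β-gal enzyme acceptor and GR fused C-terminally to the enzyme donor fragment; ligand-driven nuclear translocation restores β-gal by complementation. Compounds titrated up to 46 uM final, 2 h at 37 °C; luminescence read.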

[7] = molecular target: 3',5'-cyclic-AMP phosphodiesterase 4B (Homo sapiens) (UniProt Q07343); assay: qHTS Assay for Inhibitors of PDE-IV (AID 607; active = well fitted activation curve with a large enough effect in the main read-out, with a control signal flat, not every such curve was filed as active; also: % of control where 0% means no effect); settings: HEK293 ACTOne CNG channel cells, membrane potential fluorescence; series mostly up to 22.9 µM
Outline: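 HEK293 ACTOne cells with CNG channel (1000/well), endogenous PDE4; membrane potential dye, compounds up to 22.9 uM final. Fluorescence Ex 535/Em 590; RO 20-1724 (100 uM final) as reference.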

[8] = molecular target: Cytochrome P450 2C9 (Homo sapiens) (UniProt P11712); assay: qHTS Assay for Inhibitors and Substrates of Cytochrome P450 2C9 (AID 883; active = well fitted curve in the direction sought with a large enough effect; an effect the other way counts as inactive or inconclusive; also: % is scaled to controls: 0 for no effect and ±100 for the full control effect; nearly all actives have a fitted effect of over 60% in size); settings: recombinant CYP2C9, luciferin-H luminescence, 60 min; series mostly up to 11.4 µM
Outline: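 CYP2C9 deoxyluciferin hydroxylation, 37C, 60 min with NADPH regeneration; 10nM enzyme, 100uM Luciferin-H (KM). Glo detection reagent stopped reaction; luminescence normalized to sulphaphenazole (57uM) full inhibition.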

[9] = molecular target: Mitogen-activated protein kinase 10 (Mus musculus) (UniProt Q61831); assay: JNK3 AlphaScreen Assay (AID 530); settings: JNK3 lysate, c-Jun phosphorylation; series mostly up to 11.4 µM;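 also: kinase came from lysate of stimulated human HepG2 cells; signal reports phosphorylation of biotinylated GST-cJun 1-79 at Ser73 with 10 µM ATP; % is scaled to controls: 0 for no effect and ±100 for the full control effect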
Outline: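 Inhibitors reduce antibody binding to phosphorylated biotin-cJun, lowering AlphaScreen luminescence. Lysates from HepG2 cells pre-activated by IL-1beta plus TNF-alpha supplied JNK3; compounds were titrated.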

[10] = qHTS Assay for Identification of Small Molecule Agonists for Hypoxia Response Element Signaling Pathway (AID 914; active = well fitted activation curve with a large enough effect in the signal ratio, with a control signal flat, not every such curve was filed as active; the % refers to the signal ratio; also: % of control where 0% means no effect); settings: ME-180 (cervical carcinoma) HRE-bla reporter, beta-lactamase ratio, CoCl2, 17 h; activation: active compounds read high
Outline: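 Compounds in a titration series were added to ME-180 reporter cells alongside an EC50 level of CoCl2. After 17 hours, beta-lactamase activity was read as the 460nm/530nm emission ratio of CCF4, giving AC50 values.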

[11] = molecular target: Cytochrome P450 3A4 (Homo sapiens) (UniProt P08684); assay: qHTS Assay for Inhibitors and Substrates of Cytochrome P450 3A4 (AID 884; active = well fitted curve in the direction sought with a large enough effect; an effect the other way counts as inactive or inconclusive; also: % is scaled to controls: 0 for no effect and ±100 for the full control effect; nearly all actives have a fitted effect of over 50% in size); settings: recombinant CYP3A4, Luciferin-PPXE luminescence; series mostly up to 57.1 µM
Outline: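 20 nM human CYP3A4 with 25 uM Luciferin-PPXE (at KM) in 200 mM KPO4, preincubated 10 min with compound; NADPH regeneration started a 60 min RT reaction. Luciferin detected by luminescence, normalized to 57 uM ketoconazole as full inhibition.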

[12] = molecular target: Cytochrome P450 2D6 (Homo sapiens) (UniProt P10635); assay: qHTS Assay for Inhibitors and Substrates of Cytochrome P450 2D6 (AID 891; active = well fitted curve in the direction sought with a large enough effect; an effect the other way counts as inactive or inconclusive;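 also: luciferin methyl ether substrate demethylated by CYP2D6 with NADPH regeneration; % is scaled to controls: 0 for no effect and ±100 for the full control effect; nearly all actives have a fitted effect of over 60% in size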); settings: recombinant CYP2D6, luciferin-ME EGE luminescence; series mostly up to 11.4 µM
Outline: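 Human CYP2D6 (5 nM) with 30 uM Luciferin-ME EGE (at Km) in 100 mM KPO4, compound preincubated 10 min, then NADPH regeneration system for 60 min at room temperature. Luciferin read by luminescence; normalized to 1.43 uM quinidine.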

[13] = Confirmation and Secondary Assay for Modulators of Hemoglobin Beta Chain Splicing at IVS2 654 locus (AID 910; active = well fitted curve in the direction sought with a large enough effect; an effect the other way counts as inactive or inconclusive;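 also: per-well total GFP intensity by laser scanning cytometry after 2-day treatment; % of control where 0% means no effect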); settings: HeLa EGFP-654 splicing reporter, GFP fluorescence, 48 h; series mostly up to 38.3 µM
Outline: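 HeLa cells stably carrying EGFP interrupted by mutant beta-globin IVS2-654 intron (CMV-driven) were treated with compound for 2 days at 37C; corrected splicing was scored as total peak GFP intensity per well (488 nm excitation, 500-520 nm emission).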

[14] = Confirmation and Secondary Assay for Modulators of Hemoglobin Beta Chain Splicing at IVS2 705 locus (AID 930; active = well fitted curve in the direction sought with a large enough effect; an effect the other way counts as inactive or inconclusive;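 also: HeLa cells stably expressing the EGFP-705 splicing reporter; GFP fluorescence per well restored by corrected splicing of the IVS2-705 intron in EGFP; % of control where 0% means no effect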); settings: HeLa EGFP-705 splicing reporter, GFP fluorescence, 48 h; series mostly up to 38.3 µM
Outline: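 Assay measures total GFP intensity per well in HeLa EGFP-705 cells after 2 days with compound; mis-splicing normally truncates EGFP, so fluorescence indicates corrected splicing.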

Sequence of Lysosomal acid glucosylceramidase (Homo sapiens) (P04062 whole entry, looked up): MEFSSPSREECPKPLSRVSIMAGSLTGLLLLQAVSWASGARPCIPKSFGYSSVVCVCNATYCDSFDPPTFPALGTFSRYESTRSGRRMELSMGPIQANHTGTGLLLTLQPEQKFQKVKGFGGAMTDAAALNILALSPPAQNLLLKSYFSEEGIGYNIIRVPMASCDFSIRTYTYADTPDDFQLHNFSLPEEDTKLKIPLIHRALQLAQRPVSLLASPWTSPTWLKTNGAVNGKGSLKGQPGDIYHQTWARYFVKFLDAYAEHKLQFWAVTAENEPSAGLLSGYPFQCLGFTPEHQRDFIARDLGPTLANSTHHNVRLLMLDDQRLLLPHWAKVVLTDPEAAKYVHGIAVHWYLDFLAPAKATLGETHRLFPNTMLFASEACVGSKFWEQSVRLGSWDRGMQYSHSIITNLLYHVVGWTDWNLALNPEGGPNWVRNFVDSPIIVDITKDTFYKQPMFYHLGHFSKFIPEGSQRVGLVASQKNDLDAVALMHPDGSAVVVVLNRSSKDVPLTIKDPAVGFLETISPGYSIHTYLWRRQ
Sequence of 3',5'-cyclic-AMP phosphodiesterase 4B (Homo sapiens) (Q07343 whole entry, looked up): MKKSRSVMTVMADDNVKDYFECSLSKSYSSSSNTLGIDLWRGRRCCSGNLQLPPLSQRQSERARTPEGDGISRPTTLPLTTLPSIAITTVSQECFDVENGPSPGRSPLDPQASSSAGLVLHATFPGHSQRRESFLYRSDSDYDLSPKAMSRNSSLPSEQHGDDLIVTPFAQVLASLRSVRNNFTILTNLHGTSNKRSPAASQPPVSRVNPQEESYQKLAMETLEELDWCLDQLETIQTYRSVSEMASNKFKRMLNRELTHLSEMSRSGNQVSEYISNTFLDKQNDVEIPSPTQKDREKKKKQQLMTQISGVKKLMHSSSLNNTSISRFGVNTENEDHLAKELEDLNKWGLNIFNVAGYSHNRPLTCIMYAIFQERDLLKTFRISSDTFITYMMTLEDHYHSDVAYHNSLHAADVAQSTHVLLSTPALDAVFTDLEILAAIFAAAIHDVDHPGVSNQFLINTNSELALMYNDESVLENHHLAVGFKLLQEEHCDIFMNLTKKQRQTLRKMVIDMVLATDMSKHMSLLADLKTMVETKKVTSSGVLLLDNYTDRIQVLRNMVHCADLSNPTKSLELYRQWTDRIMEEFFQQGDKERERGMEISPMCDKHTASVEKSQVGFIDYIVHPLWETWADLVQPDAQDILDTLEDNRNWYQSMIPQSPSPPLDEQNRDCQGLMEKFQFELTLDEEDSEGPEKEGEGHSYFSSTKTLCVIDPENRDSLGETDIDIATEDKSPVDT
Sequence of Glucocorticoid receptor (Homo sapiens) (P04150 whole entry, looked up, the tested form may be a part): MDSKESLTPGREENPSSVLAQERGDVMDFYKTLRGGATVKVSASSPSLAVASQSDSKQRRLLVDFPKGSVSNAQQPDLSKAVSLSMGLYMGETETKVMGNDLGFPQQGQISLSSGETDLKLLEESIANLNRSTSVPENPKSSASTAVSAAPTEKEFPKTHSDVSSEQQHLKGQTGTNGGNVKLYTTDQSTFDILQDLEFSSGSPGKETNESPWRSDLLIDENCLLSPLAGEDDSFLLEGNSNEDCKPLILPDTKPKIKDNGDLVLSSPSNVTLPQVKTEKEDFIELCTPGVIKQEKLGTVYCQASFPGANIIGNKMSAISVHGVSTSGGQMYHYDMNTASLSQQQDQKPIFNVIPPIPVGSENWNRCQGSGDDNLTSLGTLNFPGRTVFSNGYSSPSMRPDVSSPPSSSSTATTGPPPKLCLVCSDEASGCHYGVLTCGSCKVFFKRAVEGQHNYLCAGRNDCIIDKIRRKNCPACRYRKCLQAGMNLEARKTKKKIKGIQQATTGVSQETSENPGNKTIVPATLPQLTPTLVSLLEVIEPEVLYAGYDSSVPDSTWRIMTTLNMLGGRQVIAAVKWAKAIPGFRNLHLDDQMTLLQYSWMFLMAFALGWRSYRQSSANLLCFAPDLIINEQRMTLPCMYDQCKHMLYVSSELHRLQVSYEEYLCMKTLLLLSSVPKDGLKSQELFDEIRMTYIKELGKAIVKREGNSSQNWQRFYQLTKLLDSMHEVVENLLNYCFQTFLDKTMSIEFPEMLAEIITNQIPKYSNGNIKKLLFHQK
Sequence of Cytochrome P450 2C9 (Homo sapiens) (P11712 whole entry, looked up): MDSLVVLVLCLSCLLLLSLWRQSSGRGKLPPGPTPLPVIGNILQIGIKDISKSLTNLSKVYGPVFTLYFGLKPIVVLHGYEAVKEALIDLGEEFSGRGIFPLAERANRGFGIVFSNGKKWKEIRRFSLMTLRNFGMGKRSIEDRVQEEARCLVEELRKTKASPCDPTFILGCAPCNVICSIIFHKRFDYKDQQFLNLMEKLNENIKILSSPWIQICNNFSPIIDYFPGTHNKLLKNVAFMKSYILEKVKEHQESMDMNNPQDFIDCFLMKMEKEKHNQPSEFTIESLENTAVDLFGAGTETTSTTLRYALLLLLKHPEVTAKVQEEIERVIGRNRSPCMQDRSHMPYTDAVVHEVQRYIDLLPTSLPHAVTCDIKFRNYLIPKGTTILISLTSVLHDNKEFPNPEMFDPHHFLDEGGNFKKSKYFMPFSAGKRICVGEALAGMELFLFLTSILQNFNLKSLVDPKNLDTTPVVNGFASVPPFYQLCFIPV
Sequence of Cytochrome P450 2D6 (Homo sapiens) (P10635 whole entry, looked up): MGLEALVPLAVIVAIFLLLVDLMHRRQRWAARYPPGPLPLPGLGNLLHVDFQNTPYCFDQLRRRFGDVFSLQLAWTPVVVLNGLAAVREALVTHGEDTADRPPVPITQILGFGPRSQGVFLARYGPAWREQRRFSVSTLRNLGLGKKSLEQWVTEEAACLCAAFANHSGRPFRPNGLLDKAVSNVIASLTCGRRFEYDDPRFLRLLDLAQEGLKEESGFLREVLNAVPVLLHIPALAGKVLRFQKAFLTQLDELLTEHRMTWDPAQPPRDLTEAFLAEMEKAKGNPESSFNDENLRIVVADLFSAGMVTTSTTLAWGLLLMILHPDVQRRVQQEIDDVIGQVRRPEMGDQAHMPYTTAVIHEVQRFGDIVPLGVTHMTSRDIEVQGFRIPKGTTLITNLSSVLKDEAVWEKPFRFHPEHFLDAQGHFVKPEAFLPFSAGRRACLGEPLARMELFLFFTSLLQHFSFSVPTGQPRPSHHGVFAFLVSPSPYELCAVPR
Sequence of Cytochrome P450 3A4 (Homo sapiens) (P08684 whole entry, looked up): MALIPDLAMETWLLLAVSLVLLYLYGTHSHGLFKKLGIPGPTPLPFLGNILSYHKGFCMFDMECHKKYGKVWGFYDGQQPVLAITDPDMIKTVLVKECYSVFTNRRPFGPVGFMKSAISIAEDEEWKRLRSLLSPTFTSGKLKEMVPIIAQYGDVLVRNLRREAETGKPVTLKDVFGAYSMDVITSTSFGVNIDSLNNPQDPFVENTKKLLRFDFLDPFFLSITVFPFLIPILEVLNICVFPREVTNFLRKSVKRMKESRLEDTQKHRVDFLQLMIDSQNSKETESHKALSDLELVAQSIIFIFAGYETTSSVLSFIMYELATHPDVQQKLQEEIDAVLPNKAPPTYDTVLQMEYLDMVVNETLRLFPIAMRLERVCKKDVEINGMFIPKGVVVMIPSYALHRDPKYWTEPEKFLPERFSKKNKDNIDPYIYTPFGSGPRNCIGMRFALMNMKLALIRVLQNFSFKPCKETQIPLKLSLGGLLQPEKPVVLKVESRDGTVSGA

| SMILES | Potency [1] [µM] | activity change, negative = inhibition [2] [%] | activity change, negative = inhibition [3] [%] | activity, negative = inhibition [4] [%] | Potency [5] [µM] | Potency [6] | Potency [7] | Potency [8] | Potency [9] | activation [10] [%] | activity change, negative = inhibition [11] | Potency [12] | outcome [13] | outcome [14] |
| --- | --- | --- | --- | --- | --- | --- | --- | --- | --- | --- | --- | --- | --- | --- |
| CC(C)(CCc1nc2ccccc2[nH]1)C(=O)O | > 11.4 | -7.34 | 6.77 | 1.19 | > 46 | > 9.22 µM | inactive | inactive | – | – | – | – | – | – |
| OCCCNCc1ccncc1 | > 11.4 | -2.93 | 5.43 | -6.9 | > 46 | > 9.22 µM | inactive | – | inactive | 1.84 | – | – | – | – |
| O=S(=O)(O)c1cc(S(=O)(=O)O)c2c(N=Nc3cccc4ccccc34)c(O)ccc2c1 | > 11.4 | 4.87 | 21.1 | 5.07 | > 46 | > 9.22 µM | inactive | inactive | – | – | -5.78% [at 11.4 µM] | inactive | – | – |
| O=C1Nc2ccccc2[C@]1(O)Cc1ccccn1 | > 11.4 | 1.94 | 2.79 | 12.1 | > 46 | 0.26 µM (active) | inactive | – | inactive | -8.99 | – | – | – | – |
| O=C(O)C[C@H](Sc1ccccc1)c1ccccc1 | > 11.4 | 7.59 | 8.06 | -24.9 | > 46 | > 9.22 µM | inactive | – | inactive | -1.84 | – | – | – | – |
| COCCn1c(=O)c(-c2ccc(OC)cc2)nc2cnc(Oc3ccccc3)nc21 | > 11.4 | -9.38 | 12.7 | 16.5 | > 9.22 | > 46 µM | inactive | – | – | – | – | – | – | – |
| Cc1cccc(CNc2nc(-c3ccc(C(=O)N(C)C)cc3)nc3ccccc23)c1 | > 11.4 | -29.6 | 25.2 | -18.6 | > 46 | > 46 µM | – | – | inactive | – | – | – | inactive | inactive |
